Screening results: PubChem BioAssay, National Center for Advancing Translational Sciences (NCATS)
NPSR antag: antagonists of human neuropeptide S receptor cAMP signaling; Q6W5P4; CHO-NPSR cells, cAMP TR-FRET, antagonist mode; Potency, µM (titrated, usually from 38.3 µM), for inactives: top-dose activity change, negative = inhibition, hits mostly inhibitors; 220,000 compounds, 1% hits; note: nearly all actives have a fitted effect of over 50% in size
TrxR1 substrate: rat thioredoxin reductase 1 substrate activity | 390,000 compounds, 0.01% hits | AID 588456 | purified TrxR1 substrate turnover, NADPH consumption readout | Potency, µM (top dose mostly 114 µM), inactives show at the top dose activity change, negative = substrate turnover; note: nearly all actives have a fitted effect of over 50% in size
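Rat TrxR1, dispensed at 90 nM, was prereduced with 400 uM NADPH (final) for 5 min at ~22 deg C, then incubated with compound 15 min before 400 uM selenite. A first-read NADPH fluorescence drop versus no-compound background flagged substrates.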
TrxR1 inh: inhibitors of rat thioredoxin reductase 1. O89049. recombinant rTrxR1, NADPH fluorescence consumption, selenite substrate. Potency, µM (series often up to 114 µM), inactives show at the highest dose activity change, negative = inhibition, usual class: inhibitors. 390,000 compounds, 1% hits. AID 588453; note: nearly all actives have a fitted effect of over 65% in size
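Rat TrxR1 (90 nM in the dispensed reagent) was pre-reduced with 400 uM NADPH for 5 min at room temperature, then incubated with compound for 15 min. After 400 uM selenite was added, NADPH fluorescence (Ex 340/Em 450 nm) was followed for 8 min.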
GALK inh: blocks human galactokinase activity. Purified GALK, Kinase-Glo residual ATP luminescence. P51570. 270,000 compounds, 0.007% hits. AID 1868. Potency, µM (doses to about 57.5 µM), inactives show top-dose activity change, negative = inhibition, actives largely listed as inhibitors
Target sequence (P51570 whole entry, looked up): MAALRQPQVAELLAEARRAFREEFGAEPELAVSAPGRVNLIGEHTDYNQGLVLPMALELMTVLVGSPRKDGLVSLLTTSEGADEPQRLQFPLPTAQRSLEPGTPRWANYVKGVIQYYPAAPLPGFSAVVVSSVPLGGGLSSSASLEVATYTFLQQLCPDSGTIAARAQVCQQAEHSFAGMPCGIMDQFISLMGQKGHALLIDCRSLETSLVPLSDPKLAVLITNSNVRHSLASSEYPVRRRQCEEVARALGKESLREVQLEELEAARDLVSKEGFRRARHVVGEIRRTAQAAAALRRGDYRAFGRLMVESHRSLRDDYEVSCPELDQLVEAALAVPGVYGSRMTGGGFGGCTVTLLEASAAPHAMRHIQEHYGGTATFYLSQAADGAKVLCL
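Compounds were pin-transferred into ATP buffer (35 uM final), then GALK plus galactose (5 nM, 100 uM final) was added. After 1 h at room temperature, Kinase-Glo Plus was added and luminescence read after 10 min.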
Starred values were filed as active, the others as inactive; ? = inconclusive; . = not tested or not shown; [ ] = dose if it differs, or a comment. In the library only some 1.2% were active in any assay of this set; here they are far more common. Calls come from the whole dose curve; as a rule, active = well fitted curve in the direction sought with a large enough effect; inconclusive = small, poorly fitted or top-dose-only effect, or another doubt; inactive = no such curve, though single readings can be large; an effect the other way counts as inactive or inconclusive. % is set by controls: 0 for no effect and ±100 for the full control effect; potency is the fitted concentration of half-maximal effect.

SMILES | NPSR antag | TrxR1 substrate | TrxR1 inh | GALK inh
Cc1ccc(CN(Cc2ccco2)C(=O)COc2ccccc2C)cc1 | . | -9% | -8% | .
COc1ccc2c(c1)cc1c(=O)n(CC(=O)NCCCc3ccccc3)nc(C)n12 | . | 11% | 26% | .
Cc1ccc(CNC(=O)COC(=O)c2ccccc2OCC(=O)Nc2ccc(Br)cc2)cc1 | . | 8% | 28% | .
Cc1ccc(-c2ccc(/C=C3\C(=O)ON=C3c3ccccc3)o2)c([N+](=O)[O-])c1 | 7.9µM* | -8%[57.1 µM] | 11µM* | -8%
O=C(CCN1CCOCC1)c1ccc(Cl)cc1 | 0% | -4%[57.1 µM] | ? | -1%
O=C(Cc1ccccc1)Nc1sc2c(c1C(=O)Nc1ccccc1)CCCCC2 | . | -4% | 40µM* | .
CNc1cc(C(=O)O)nc2ccccc12 | . | -6% | ? | .
CCc1ccc2oc(-c3ccc(C)c(NC(=O)COc4ccc(Cl)cc4)c3)nc2c1 | . | 2% | 6% | .
COc1ccc(-c2nc3ccc(NC(C)=O)cc3c(=O)n2Cc2cccc(Cl)c2)cc1COc1ccc(NC(C)=O)cc1 | . | 0% | 14µM* | .
CCOCCCNC(=O)C(=O)Nc1c2c(nn1-c1ccccc1)CSC2 | . | 0%[57.1 µM] | 7%[57.1 µM] | .
CCC(Cn1nnc2ccccc2c1=O)NC(=O)Nc1cc(OC)cc(OC)c1 (stereo unspecified) | . | 5% | 28% | .
O=C(Nc1nc(-c2ccccc2)c(C(=O)c2ccccc2)s1)c1ccc(S(=O)(=O)N2CCCC2)cc1 | 6.3µM* | -3% | 3% | 0%
O=C(Nc1ccc2oc(-c3cccnc3)nc2c1)c1ccc(Br)o1 | ? | 10% | 45µM* | -2%
COc1ccccc1NS(=O)(=O)c1cccc(C(=O)N/N=C/c2ccc3c(c2)OCCO3)c1 | -14% | 21% | 18% | -2%
CCCCS(=O)(=O)/C=C\C1C2C=CC(C2)C1S(=O)(=O)CCCC (stereo unspecified) | -5%[46.1 µM] | -2% | -7% | 5%
COc1cc(OC)c(/C=C/c2c3ccccc3cc[n+]2C)c(OC)c1 | . | -8% | 2% | .
CCn1c(=O)c2sccc2n(Cc2ccccc2)c1=O | . | 0% | 3% | 0%
O=C(CCl)Nc1cc(-c2ccccc2)nn1-c1ccccc1 | -25%[46.1 µM] | 2% | 22µM* | -5%
CCOc1ccc(N2C(=O)CC(N3CCN(c4ccc([N+](=O)[O-])cc4)CC3)C2=O)cc1 (stereo unspecified) | . | -3% | 25µM* | -5%
CCCC(=O)N(Cc1cc(=O)[nH]c2ccccc12)c1cccc(C)c1 | . | 9%[57.1 µM] | 13%[57.1 µM] | .
Cc1ccc(S(=O)(=O)N2CCCN(C)CC2)cc1 | . | 5% | 28µM* | 0%
Cc1[nH]c(-c2ccc3c(c2)OCO3)nc1C(=O)O | -10%[46.1 µM] | 18%[57.1 µM] | 7%[57.1 µM] | 4%
CCOC(=O)N1CCc2c(sc(NCc3cccc(F)c3)c2C(=O)Nc2ccc(OCC)cc2)C1 | . | -4%[57.1 µM] | 6%[57.1 µM] | .
CS(=O)(=O)c1sc2nc(-c3cccs3)cc(-c3ccccc3)c2c1N | 10µM* | 12%[57.1 µM] | ? | -4%
CCC(C)Cn1cnc2c(SCc3ccccn3)nc(N)nc21 (stereo unspecified) | . | 1% | 16% | .
SMILES | NPSR antag | TrxR1 substrate | TrxR1 inh | GALK inh
CCOC(=O)c1sc(=NC(=O)c2ccc(S(=O)(=O)N3CC(C)OC(C)C3)cc2)n(C)c1C (stereo unspecified) | 10µM* | 19% | 3% | 1%
O=C(COC(=O)c1ccc(S(=O)(=O)N2CCCCC2)cc1)NCc1ccco1 | 6% | 7%[57.1 µM] | 22%[57.1 µM] | -1%
CN(C)c1ccc(/C=C/c2sc3ccccc3[n+]2Cc2ccccc2)cc1 | . | -2% | -7% | .
CN1CCc2cccc3c2[C@@H]1Cc1ccc(O)c(O)c1-3 | 10% | 11% | 14µM* | 6%
COc1ccc(NC(=O)CSc2oc(-c3ccc(C)cc3)nc2S(=O)(=O)c2ccc(C)cc2)c(OC)c1 | . | 7%[2.29 µM] | 50µM* | .
COc1ccc(CN2CC[C@H]3C=CC[C@@H](C(=O)N4CCN(c5ccccc5)CC4)[C@H]3C2=O)cc1OC | . | 2% | -1% | .
C=C(C(=O)c1ccccc1)C(c1ccccc1)C(C)C(=O)c1ccccc1 (stereo unspecified) | ? | -7% | -1% | -3%
Cc1ccc(C(=O)NCc2ccco2)cc1Br | 1%[46.1 µM] | 1% | 18µM* | 0%
FC(F)(F)c1cccc(NC(=S)N(CCCN2CCCC2)Cc2cccn2Cc2ccc(Cl)cc2)c1 | 10µM* | -7% | 5% | -1%
O=C(O)c1cc(O)c2c(c1)[C@@H]([C@H]1c3cc(C(=O)O)cc(O)c3C(=O)c3c(O[C@@H]4O[C@H](CO)[C@@H](O)[C@H](O)[C@H]4O)cccc31)c1cccc(OC3O[C@H](CO)[C@@H](O)[C@H](O)[C@H]3O)c1C2=O (stereo partly specified) | . | -3% | 5% | .
Cc1ccc(CNC(=O)Cn2cc(S(=O)(=O)Cc3ccccc3F)c3ccccc32)cc1 | . | -2% | 1% | .
COc1ccc(N=Cc2nc(-c3ccccc3)oc2OC(C)=O)cc1 | ? | 7% | 13µM* | 4%
COCCCn1c(SCC(=O)Nc2ccc3c(c2)OCCO3)nnc1-c1ccoc1C | -11%[46.1 µM] | 0% | -9% | 4%
CC1=C/C(=C\c2ccc(N(C)C)cc2)c2ccccc21 | . | -4% | -2% | .
COC(=O)c1ccc(C2Nc3cccc4cccc(c34)N2)cc1 | -32% | 4%[57.1 µM] | 10%[57.1 µM] | 1%
Cn1c(=O)n(C)c2cc(NC(=O)CCl)ccc21 | -9%[46.1 µM] | 1% | 50µM* | -1%
Cc1ccc(CN(C)C(=O)c2ccc(S(=O)(=O)N(C)c3ccccc3)cc2)o1 | . | -3%[57.1 µM] | ? | .
O=C(NCc1ccc2c(c1)OCO2)c1nc(S(=O)(=O)Cc2ccccc2F)ncc1Cl | . | 4% | 21% | -1%
COc1ccc(C(=O)c2no[n+]([O-])c2C(=O)c2ccc(OC)cc2)cc1 | -12%[46.1 µM] | -6% | 0.63µM* | 0%
CCOC(=O)c1ccc(N2C(=O)C3C(C2=O)C(C(=O)c2ccc(Cl)cc2)N2CCCC32)cc1 (stereo unspecified) | ? | -1% | 3.5µM* | -2%
Cc1nc2cc(Cl)c(Cl)cc2n1CCCO | 7% | -1%[57.1 µM] | 4%[57.1 µM] | 2%
COc1cc(Cl)c(CC(=O)NO)cc1OC | . | 11% | 13% | .
CCOC(=O)c1noc2ncnc(Nc3cccc(OC)c3)c12 | . | -1%[57.1 µM] | 17%[57.1 µM] | .
O=C(COC(=O)CCS(=O)(=O)c1ccccc1)Nc1ccccc1 | . | -2% | 45µM* | .
NC(=S)NN=C1c2ccccc2-c2c(F)c(F)c(F)c(F)c21 | . | -10% | 56µM* | .
O=C(c1ccc(S(=O)(=O)Cc2ccccc2Cl)c([N+](=O)[O-])c1)N1CCOCC1 | . | 4% | 14µM* | 1%
CC(=O)N(C1CC(C)C(C#N)(C#N)C1(C#N)C#N)N(C)C (stereo unspecified) | -49% | 12%[57.1 µM] | 1.6µM* | -1%
CC(C)[C@H](Nc1ccc(C(F)(F)F)cc1[N+](=O)[O-])C(=O)O | -17% | -2% | 23% | 3%
Cc1cc(NC(=O)c2ccco2)cc(-c2nc3cc(Cl)ccc3o2)c1O | . | -2% | 32%[11.4 µM] | .
Cc1cccc(N(Cc2cc(=O)[nH]c3ccccc23)C(=O)CCl)c1 | . | 10% | 4µM* | .
